FBPA Giardia inh: Giardia lamblia aldolase inhibition; A8B2U2; purified Giardia FBPA; Potency, µM (titrated, usually from 59.6 µM), inactives show top-dose activity, negative = inhibition, usual class: inhibitors; 290,000 tested, 0.71% active; AID 2451; note: nearly all actives have a fitted effect of over 55% in size
Target sequence (A8B2U2 whole entry, looked up): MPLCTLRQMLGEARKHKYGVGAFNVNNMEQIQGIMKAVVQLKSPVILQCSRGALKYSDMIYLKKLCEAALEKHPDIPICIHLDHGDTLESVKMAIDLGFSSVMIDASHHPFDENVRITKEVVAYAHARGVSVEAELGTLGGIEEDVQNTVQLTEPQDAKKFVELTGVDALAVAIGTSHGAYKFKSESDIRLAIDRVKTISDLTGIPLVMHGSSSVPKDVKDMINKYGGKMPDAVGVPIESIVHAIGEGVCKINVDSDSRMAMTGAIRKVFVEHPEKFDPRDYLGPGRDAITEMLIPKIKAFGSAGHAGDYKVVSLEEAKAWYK
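Giardia FBPA (40 nM reagent) was preincubated 10 min at RT with compound (up to 57.5 uM final), then substrate plus GAPDH/TPI/NAD/arsenate coupling system with diaphorase/resazurin was added; resorufin fluorescence (525/598 nm) was read after 20 min.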
RE007 growth inh: less growth of the S. pombe RE007 Vpr strain; S. pombe RE007 Vpr strain, BacTiter-Glo ATP luminescence, 24 h; Potency, µM (series often up to 92.2 µM), for the others: at the highest dose activity change, negative = less growth, actives largely listed as inhibitors; 360,000 tested, 0.21% active; active = well fitted falling curve with a large enough effect; inconclusive = small, poorly fitted or top-dose-only effect; inactive = no such curve, though single readings can be large or run the other way; note: nearly all actives have a fitted effect of over 50% in size
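Fission yeast RE007 carrying one integrated HIV-1 vpr copy, seeded at OD 0.01 in PMG+AL medium with 23 nL pinned compound. Grown 24 h at 30 degrees; viability read by BacTiter-Glo luminescence after 5 min.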
LmPK inh: blocks Leishmania mexicana pyruvate kinase activity; 290,000 tested, 0.37% active; Q27686; purified LmPK, Kinase-Glo ATP luminescence, 1 h; Potency, µM (doses to about 57.5 µM), for the others: at the highest dose activity change, negative = inhibition, most hits filed as inhibitors
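Screened at intermediate enzyme activity to detect both inhibitors and activators: LmPK at 0.1 nM, with a 0.5 nM enzyme column as activation reference. PEP 0.5 mM, ADP 0.1 mM; ATP detected by luminescence after 1 h.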
Tb PYK inh: blocks Trypanosoma brucei pyruvate kinase; TbPYK enzyme, Kinase-Glo Plus ATP luminescence, 45 min; Potency, µM (titrated, usually from 76.8 µM), without a hit: top-dose activity, negative = inhibition, hits mostly inhibitors; 410,000 tested, 0.12% active; note: nearly all actives have a fitted effect of over 50% in size
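ADP (130 uM final) triggers the TbPYK reaction after compound addition; incubation is 45 min at room temperature. Kinase-Glo Plus is then added and luminescence imaged. Normalized data are fitted to concentration-effect curves.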
Starred values were filed as active, the others as inactive; ? = inconclusive; nt = no result shown; [ ] = dose if it differs, or a comment. A selection: hits, their analogues and other compounds. The true share with any hit is near 0.95%. Unless noted, calls come from the whole dose curve; as a rule, active = well fitted curve in the direction sought with a large enough effect; inconclusive = small, poorly fitted or top-dose-only effect, or another doubt; inactive = no such curve, though single readings can be large; an effect the other way counts as inactive or inconclusive. % is set by controls: 0 for no effect and ±100 for the full control effect; potency is the fitted concentration of half-maximal effect.

SMILES | FBPA Giardia inh | RE007 growth inh | LmPK inh | Tb PYK inh
Cc1cccc(-n2ncc3c(N4CCOCC4)ncnc32)c1 | -15% | -19% | 25µM* | -14%
CN1c2ccccc2C(C)(C)C12C=Nc1c(ccc3ccccc13)O2 (stereo unspecified) | 11µM* | ? | 1% | -1%
O=C(/C=C/c1ccco1)Nc1cccnc1Cl | -20% | -2% | 16µM* | ?
CN(C)CCCOc1c2ccccc2n(Cc2ccccc2)[n+]1[O-] | -6% | nt | nt | nt
C=CCOc1ccc2ccccc2c1/C=N/O | -1% | 32µM* | 2% | 4%
Cc1cccc(NC(=O)c2sc3cccc(Cl)c3c2Cl)c1 | nt | nt | nt | 4%
CCC(CC)c1nn2c(=O)cc(COc3ccc(NC(=O)c4ccccc4C)cc3)nc2s1 | nt | nt | nt | 10%
Fc1ccc(-n2nnc(-c3nccs3)n2)cc1 | 3% | ? | 14µM* | -20%
CCCCCCCCCCCCCCCCn1cc[n+](CC(C)=O)c1 | 2% | 32µM* | 3% | -4%
COc1ccc(N2C(=O)NC(=O)/C(=C/c3ccc([N+](=O)[O-])s3)C2=O)cc1 | ? | ? | -2% | 13µM*
O=[N+]([O-])c1ccccc1S(=O)(=O)NCc1ccco1 | 3% | 0% | 5% | -5%
CC(=O)OCC1OC(c2cc(C)cc(C)c2)C=CC1OC(C)=O (stereo unspecified) | -1%[12.9 µM] | nt | nt | nt
Cc1[nH]c2ccc(-c3n[nH]c(=S)n3-c3ccccc3)cc2c1C | 13% | 6% | ? | ?
COc1cccc(C2NC(=S)NC3=C2CCc2ccccc23)c1 (stereo unspecified) | 16µM* | 9% | 3% | -11%
COc1cc(C2c3c(-c4c(C)cc(C)cc4O)n[nH]c3C(=O)N2CCCOC(C)C)cc(OC)c1OC (stereo unspecified) | nt | nt | nt | 0%
N/C(=N/OC(=O)c1ccccc1F)c1nonc1N | 2% | 10% | 14µM* | ?
CCOc1ccc(C2C(C(=O)/C=C/c3ccco3)=C(O)C(=O)N2CCN2CCOCC2)cc1OC (stereo unspecified) | 7.9µM* | 6% | 7%[11.5 µM] | -13%
COC(=O)C1=C(C(=O)OC)[C@@H]2N(Cc3ccccc3)c3ccccc3[C@@]23C[C@@H](C(=O)OC)N(S(=O)(=O)c2cccs2)C3=N1 | 0%[12.9 µM] | nt | -4%[11.5 µM] | nt
CN(C(=S)Nc1ccc(Oc2ccccc2)cc1)c1ccc(O)cc1 | 1.4µM* | 4% | 2% | -23%
O=C1c2ccccc2C(=O)N1/N=C/c1ccc(O)c(O)c1O | 7.9µM* | -8% | -7% | ?
C/C(Cn1nnc([N+](=O)[O-])n1)=N\NC(=O)c1ccncc1 | 20µM* | 4% | 0% | 1%
O=C1c2ccccc2-c2nc3ccccc3cc21 | 2% | 7% | ? | -4%
Cc1ccc(C(=O)Cc2ccccc2)c(O)c1 | nt | -14% | nt | 3%
Fc1ccccc1-c1nc(-c2ccncc2)no1 | 3% | ? | ? | -15%
COc1ccc(CCNC(=O)C2CCCN(c3nc4c(C)cc(C)cc4s3)C2)cc1OC (stereo unspecified) | nt | nt | nt | -2%
SMILES | FBPA Giardia inh | RE007 growth inh | LmPK inh | Tb PYK inh
C=CC(C1=CC(=O)C(OC)=C(OC)C1=O)c1ccccc1 (stereo unspecified) | 18µM* | nt | nt | nt
Nc1cccc(-c2nc3ccc(N)cc3s2)c1 | -10% | -24% | 13µM* | ?
O=C(c1ccc2c3n(nc2c1)-c1ccc(Cl)cc1CO3)N1CCCCC1 | -7% | -16% | 25µM* | -19%
COC(=O)C1=C(C(=O)OC)[C@@H]2N(C)c3ccccc3[C@@]23C[C@@H](C(=O)OC)N(S(=O)(=O)c2ccc(OC)cc2)C3=N1 | 0%[12.9 µM] | nt | 5%[11.5 µM] | nt
Cc1cc(CC(=O)O)c(C)n1-c1ccc(Cl)cc1 | nt | nt | nt | 0%
O=C(/C=C/c1ccc([N+](=O)[O-])cc1)NCc1cccnc1 | 2% | -2% | 0% | 6%
Cc1ccccc1-c1nnc(SCC(=O)N(C)C2CCCCC2)o1 | nt | nt | nt | 2%
CCCCN(C)C(=O)c1cc2cc3ccc(OC)cc3nc2s1 | -6% | ? | 14µM* | ?
CC(C)(S)[C@@H](N)C(=O)O | 13µM* | -10%[18.4 µM] | -6% | 1%
